Activity calls are given as the source filed them. The calls were made as follows: active = hit-call score of the fitted dose curve at least 0.9, where 1 is the maximum; inactive = score below 0.9.
Assay: ATG_VDRE_CIS: Attagene CIS-FACTORIAL HepG2 Assay for human Vitamin D Receptor Element (VDRE) (AID 2282968)
Details: HepG2 VDRE cis-reporter transcription, actives raise or lower the signal
Procedure, shortened: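 Transient MRTU transfection of HepG2, 24 h compound exposure. Readout: reporter transcripts via RT-PCR and capillary electrophoresis, fluorescence. Bidirectional fit vs DMSO.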

Compound | outcome | AC50
CC(C)=CCC/C(C)=C/CO | inactive | 
CC(C)CCO | inactive | 
C=CCCCCCCCCC(=O)O | inactive | 
O=C1OC(=O)C2C3C=CC(C3)C12 (centres undefined) | inactive | 
Nc1cccc(N)c1 | inactive | 
O=C(O)c1cccc(Oc2ccccc2)c1 | inactive | 
CC[C@H]1OC(=O)[C@H](C)[C@@H](O[C@H]2C[C@@](C)(OC)[C@@H](O)[C@H](C)O2)[C@H](C)[C@@H](O[C@@H]2O[C@H](C)C[C@H](N(C)C)[C@H]2O)[C@](C)(O)C[C@@H](C)C(=O)[C@H](C)[C@@H](O)[C@]1(C)O | inactive | 
CC1(C)C(=O)N(Br)C(=O)N1Br | inactive | 
COc1ccc(/C=C/S(=O)(=O)NC(=O)c2ccc(C)cc2Cl)cc1 | inactive | 
COC(=O)CC(=O)OC | inactive | 
CCC(C)(C)C(=O)O[C@H]1C[C@@H](C)C=C2C=C[C@H](C)[C@H](CC[C@@H]3C[C@@H](O)CC(=O)O3)[C@H]21 | inactive | 
CN(C)c1ccc(Cc2ccc(N(C)C)cc2)cc1 |  | 25.8 µM (active)
CCOC(=O)c1ccc(C2CCC(NC[C@H](O)COc3ccc(O)c(NS(C)(=O)=O)c3)CC2)cc1 (some centres undefined) |  | 48.5 µM (active)
COCCOc1cc2cc(C(=O)NC3CCN(C(C)C)CC3)n(CC(=O)Nc3ccc(Cl)cn3)c2cn1 |  | 124 µM (active)
COC(=O)c1ccccc1O |  | 26.4 µM (active)
O=P(OC(CCl)CCl)(OC(CCl)CCl)OC(CCl)CCl |  | 3.53 µM (active)
COc1ccc(-n2nc(C(F)F)cc2-c2ccc(S(C)=O)cc2)cc1 (centres undefined) | inactive | 
CC(C)=CCCC(C)=CC=O |  | 22.2 µM (active)
Cn1c(=O)cc(Oc2ccc(F)cc2F)c2cnc(NCC(C)(C)O)nc21 | inactive | 
CCCCCCCCO | inactive | 
CC[C@H](C)C(=O)O[C@H]1C[C@@H](C)C=C2C=C[C@H](C)[C@H](CC[C@@H]3C[C@@H](O)CC(=O)O3)[C@H]21 |  | 4.47 µM (active)
CCCCCCc1ccc(O)cc1O |  | 38.7 µM (active)
CCCN(C1CCN(C(=O)C2CCNCC2)CC1)[C@@H]1CCc2ccc(OC)cc2C1 | inactive | 
CCCCCCCCCCCCCCCO | inactive | 
O=C(CCCCCCCCc1cccnc1)N1CCC(C=C(c2ccccc2)c2ccccc2)CC1 |  | 1.85 µM (active)
CCOCCO | inactive | 
O=c1[nH]c2ccc(S(=O)CCN3CCC(Cc4ccc(F)cc4)CC3)cc2o1 (centres undefined) |  | 55.1 µM (active)
COc1ccc2sc(C(=O)Nc3nnn[nH]3)c(OC(C)C)c2c1 |  | 157 µM (active)
CCn1nc(Cc2ccccc2)cc1C1CCN(C[C@H]2C[C@H](N(C)[C@@H](C(=O)O)C(C)C)C[C@@H]2c2cccc(F)c2)CC1 | inactive | 

Source: PubChem BioAssay (EPA / NIEHS)
